Test systems include SR leukemia; RPMI-8226 leukemia; OVCAR-8 ovarian; OVCAR-5 ovarian; OVCAR-4 ovarian; SK-OV-3 ovarian; IGROV1 ovarian; OVCAR-3 ovarian; HS 578T breast; NCI/ADR-RES ovarian; T-47D breast; BT-549 breast; MDA-MB-435 melanoma; SW-620 colon; MCF7 breast; HCT-116 colon; HCC-2998 colon; KM12 colon.
Common to all, as to test: NCI-60 one-dose screen, 48 h (100 = growth as untreated, 0 = no growth, -100 = all killed)
Holding throughout (conditions): 10 µM unless noted

Compounds without any hit were thinned out: in the full panel of roughly 83,000, 20% have a hit.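 For each line, cells grew in 96-well plates with the test compound present at a single concentration for 48 hours.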 Unmarked numbers belong to inactive results. Activity calls are given as the source filed them. How the source made its calls: active means growth percent below 10; inactive means the rest.

With `Fc1cc2c(cc1Cl)N(c1ncnc3ccc(-c4cnc5[nH]ncc5c4)cc13)CC2`, the growth was 57.1% in the experiment on SR leukemia; 60.3% in the experiment with RPMI-8226 leukemia; 60.9% in the experiment on OVCAR-8 ovarian; 38.4% in the experiment on OVCAR-5 ovarian; 66.4% in the experiment with OVCAR-4 ovarian; 50.8% in the experiment with SK-OV-3 ovarian. The growth is 13.2% in the experiment on IGROV1 ovarian; 60.4% with OVCAR-3 ovarian; 25.9% in the experiment on HS 578T breast; 65.2% in the experiment on NCI/ADR-RES ovarian; 17.8% in the experiment on T-47D breast; 62.8% in the experiment on BT-549 breast. For the same compound, the growth with MDA-MB-435 melanoma is 74.1%; in the experiment with SW-620 colon, 80.2%; in the experiment with MCF7 breast, 30.9%; in the experiment on HCT-116 colon it was 70.3%; in the experiment with HCC-2998 colon, 69.1%; in the experiment with KM12 colon, 77.8%.

Consider `COc1ccc2nc3ccc(OC)cc3c(SCCCN)c2c1`, for which the growth in the experiment with SR leukemia is -30.8% (active); in the experiment on RPMI-8226 leukemia it was -22.7% (active); in the experiment on OVCAR-8 ovarian it was 76.1%; in the experiment with OVCAR-5 ovarian, 83.2%; in the experiment on OVCAR-4 ovarian it was 63.9%; in the experiment on SK-OV-3 ovarian it was 95%. Further, the growth with IGROV1 ovarian was 97.2%; in the experiment with OVCAR-3 ovarian, 71.3%; in the experiment with HS 578T breast, 89.7%; in the experiment with NCI/ADR-RES ovarian, 86.9%; with T-47D breast, 76.5%; in the experiment on BT-549 breast, 95.5%. The growth in the experiment on MDA-MB-435 melanoma was 87.3%; with SW-620 colon, 18.3%; in the experiment on MCF7 breast it was 28.7%; with HCT-116 colon, -49.8% (active); in the experiment with HCC-2998 colon, 105%; in the experiment with KM12 colon it was 83.2%.

Turning to `C/C(=C(/c1ccc(Cl)cc1)c1ccc(OCCN2CCCC2)cc1)c1ccc(Cl)cc1`, the growth in the experiment on SR leukemia was 4.02% (active); in the experiment on RPMI-8226 leukemia, 57.8%; in the experiment with OVCAR-8 ovarian, 88.8%; with OVCAR-5 ovarian it was 88.9%; in the experiment on OVCAR-4 ovarian, 95.1%; with SK-OV-3 ovarian, 108%. Also, the growth with IGROV1 ovarian was 81.1%; in the experiment with OVCAR-3 ovarian, 88.3%; in the experiment on HS 578T breast it was 90.9%; in the experiment on NCI/ADR-RES ovarian, 90.4%; with T-47D breast, 59.5%; in the experiment with BT-549 breast, 96.5%. Also, the growth was 89.6% with MDA-MB-435 melanoma; 54.6% with SW-620 colon; 34.1% with MCF7 breast; 50.4% with HCT-116 colon; 102% in the experiment on HCC-2998 colon; 52.4% with KM12 colon.

Take `CCOP(=O)(OCC)c1nc(-c2ccccc2)oc1NCc1cccnc1`: the growth with SR leukemia was 102%; in the experiment on RPMI-8226 leukemia, 101%; with OVCAR-8 ovarian, 106%; in the experiment with OVCAR-5 ovarian, 101%; in the experiment with OVCAR-4 ovarian it was 112%; in the experiment with SK-OV-3 ovarian, 106%. Further, the growth is 100% in the experiment on IGROV1 ovarian; 110% in the experiment with OVCAR-3 ovarian; 109% in the experiment with HS 578T breast; 105% with NCI/ADR-RES ovarian; 85.5% in the experiment with T-47D breast; 111% with BT-549 breast. Further, the growth with MDA-MB-435 melanoma is 104%; in the experiment on SW-620 colon it was 101%; with MCF7 breast, 103%; in the experiment with HCT-116 colon, 102%; in the experiment on HCC-2998 colon, 106%; with KM12 colon, 111%.

`CC(C)(C)n1cc(-c2ccnc(NCCCNS(=O)(=O)c3ccc(F)cc3)c2)c(-c2cccc(F)c2)n1`: the growth with SR leukemia was 14.3%; with RPMI-8226 leukemia, 28.1%; in the experiment on OVCAR-8 ovarian it was 54.8%; with OVCAR-5 ovarian it was 69%; in the experiment on OVCAR-4 ovarian it was 79.2%; in the experiment on SK-OV-3 ovarian it was 75.3%. The growth is 68.6% in the experiment with IGROV1 ovarian; 74.8% in the experiment on OVCAR-3 ovarian; 78.9% in the experiment with HS 578T breast; 52% in the experiment on NCI/ADR-RES ovarian; 24.6% in the experiment on T-47D breast; 50.2% in the experiment with BT-549 breast. For the same compound, the growth in the experiment on MDA-MB-435 melanoma is 73.8%; with SW-620 colon, 22.4%; in the experiment with MCF7 breast it was 41.2%; with HCT-116 colon, 37%; in the experiment with HCC-2998 colon it was 54.7%; in the experiment with KM12 colon it was 40.9%.

With `O=C(c1cc2ccccc2o1)c1nn(-c2ccccc2)/c(=N/N=Cc2cn(-c3ccccc3)nc2-c2cc3ccccc3oc2=O)s1`, the growth in the experiment with SR leukemia was 72.7%; with RPMI-8226 leukemia, 90.9%; with OVCAR-8 ovarian it was 97.5%; in the experiment with OVCAR-5 ovarian, 105%; with OVCAR-4 ovarian it was 93.3%; in the experiment with SK-OV-3 ovarian, 127%. Further, the growth with IGROV1 ovarian was 99.1%; in the experiment on OVCAR-3 ovarian it was 100%; in the experiment on HS 578T breast, 99.8%; with NCI/ADR-RES ovarian, 96.5%; in the experiment on T-47D breast, 92.9%; with BT-549 breast, 108%. For the same compound, the growth in the experiment on MDA-MB-435 melanoma was 81.1%; with SW-620 colon, 97.1%; in the experiment with MCF7 breast, 83.1%; in the experiment with HCT-116 colon it was 89.8%; with HCC-2998 colon, 104%; in the experiment with KM12 colon it was 96.5%.

On to `N#C/C(=C\c1ccc2ccccc2c1)c1cc2ccccc2[nH]1`, for which the growth in the experiment on SR leukemia was 23.5%; in the experiment on RPMI-8226 leukemia, 32.4%; with OVCAR-8 ovarian, 46.5%; in the experiment with OVCAR-5 ovarian, 61.2%; with OVCAR-4 ovarian, 88.3%; in the experiment with SK-OV-3 ovarian, 64%. Also, the growth with IGROV1 ovarian was 48.1%; in the experiment on OVCAR-3 ovarian it was 7.91% (active); with HS 578T breast, 25.8%; in the experiment with NCI/ADR-RES ovarian it was 12.4%; in the experiment with T-47D breast, 32.9%; with BT-549 breast, 59.8%. Further, the growth in the experiment on MDA-MB-435 melanoma was -19% (active); in the experiment with SW-620 colon, 15.8%; with MCF7 breast, 14.4%; in the experiment on HCT-116 colon it was 16.8%; in the experiment on HCC-2998 colon, 60.4%; with KM12 colon it was 25.5%.

As for `Cc1nc(N2CCOCC2)sc1S(N)(=O)=O`, the growth in the experiment on SR leukemia is 98.3%; with RPMI-8226 leukemia, 102%; with OVCAR-8 ovarian, 103%; with OVCAR-5 ovarian it was 96.5%; with OVCAR-4 ovarian, 112%; in the experiment on SK-OV-3 ovarian, 102%. The growth with IGROV1 ovarian is 99.4%; in the experiment on OVCAR-3 ovarian, 102%; in the experiment on HS 578T breast it was 100%; in the experiment on NCI/ADR-RES ovarian it was 102%; in the experiment with T-47D breast it was 93%; with BT-549 breast it was 98.1%. Besides, the growth was 105% in the experiment on MDA-MB-435 melanoma; 91.5% in the experiment on SW-620 colon; 93.5% in the experiment on MCF7 breast; 103% with HCT-116 colon; 104% in the experiment on HCC-2998 colon; 94.1% in the experiment on KM12 colon.

The values above are taken from PubChem BioAssay (NCI).
